Compounds with a hit are over-represented: about 21% of the library has one in this group of screens.
NS1 function inh – influenza NS1 inhibition. Potency, µM (doses to about 46.1 µM), for the others: at the top dose activity, positive = more growth. 270,000 compounds, 0.4% hits. AID 2326; calls by dose curve; further: potency means the concentration at half of the fitted maximal effect; actives are rising curves; nearly all actives have a fitted effect of over 50% in size
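Compounds were scored for reversing the slow growth caused by influenza A NS1 in S. cerevisiae, measured by optical density at 600 nm. Assay medium contained 2% galactose at pH 6.0; NS1-free yeast of the same strain were the positive control.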
Pf growth 48h – inhibits P. falciparum growth in the first generation, 48 h; P. falciparum luciferase growth in erythrocytes, 48 h; Potency, µM (highest dose often 28.7 µM), for inactives: top-dose activity change, negative = inhibition, hits mostly inhibitors; 310,000 compounds, 5.9% hits; further: potency means the concentration at half of the fitted maximal effect; on the % scale 0 is the no-effect control and ±100 the full control effect
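First compound was added to culture medium, then infected red cells at 0.1% parasitemia and 2% hematocrit (final). After incubation at 37 C under 5% CO2, luciferase detection reagent was dispensed and light output recorded.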
Pf growth 96h – P. falciparum growth inhibition at 96 hour, primary screen for plastid delayed-death inhibitors; P. falciparum luciferase reporter growth, 96 h; Potency, µM (series often up to 28.7 µM), for inactives: top-dose activity change, negative = inhibition, usual class: inhibitors; 320,000 compounds, 6.9% hits; AID 504834; further: potency means the concentration at half of the fitted maximal effect; on the % scale 0 is the no-effect control and ±100 the full control effect
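Cell-based qHTS: luciferase-tagged P. falciparum in erythrocytes (2% hematocrit, 0.05% parasitemia final) incubated with compounds for 96 hours, 37 C, 5% CO2; luciferase detection reagent then added and luminescence measured.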
Shiga inhibitor – inhibitors of Shiga toxin in Vero cells; Vero cells, Shiga toxin protein synthesis inhibition reporter; inhibition, % at 38.7 µM; 290,000 compounds, 9.2% hits; in the data active means inhibition mostly above about 28%, no sharp cut-off; inactive means mostly below about 43%; further: 0% is about no effect
CHX counter – counter-screen hit for Shiga toxin inhibitors, cycloheximide; max response, %; cell reporter, cycloheximide protein synthesis inhibition counterscreen; 300,000 compounds, 12% hits; in the data active means max response mostly above about 13%, no sharp cut-off; inactive means mostly below about 14%; further: read at 38.3 µM for the half of the compounds with a filed dose; 0% is about no effect
Starred values were filed as active, the others as inactive; [ ] = dose if it differs, or a comment. Unless noted, the call rests on the fitted dose curve; in most records, active means well fitted inhibition curve with a large enough effect; inconclusive means small, poorly fitted or top-dose-only effect, or another doubt; inactive means no such curve, though single readings can be large or run the other way.

Results for COc1ccc(C(C[N+](=O)[O-])c2c(-c3ccccc3)cc3ccccn23)cc1 (centres undefined) ?
NS1 function inh: 26.0%; Pf growth 48h: inconclusive; Pf growth 96h: 5.4%[5.75 µM]; Shiga inhibitor: 29.9; CHX counter: 39.9*

How did CCC(=O)NC(=S)Nc1cccc(NC(=O)CC)c1 do in these assays?
NS1 function inh: -10.0%; Pf growth 48h: -3.0%; Pf growth 96h: 0.0%; Shiga inhibitor: 8.7; CHX counter: -2.6

What do the screens show for `COc1ccc(Cl)cc1C(=O)Nc1ccc(NC(=O)c2ccco2)cc1`?
NS1 function inh: 7.2%; Pf growth 48h: inconclusive; Pf growth 96h: 2.08µM*; Shiga inhibitor: 16.0; CHX counter: 12.2

Results for COc1cccc(/C=N/n2c(-c3ccco3)nc3ccccc3c2=O)c1 ?
NS1 function inh: -19.0%; Pf growth 48h: 30.1%; Shiga inhibitor: 144.8*; CHX counter: 54.5*

How did CCOc1ccccc1-n1nnnc1SCC(=O)NC(=O)Nc1ccc2c(c1)OCCO2 do in these assays?
NS1 function inh: -1.5%; Pf growth 48h: 8.1%; Shiga inhibitor: 20.5; CHX counter: 12.6*

Results for COc1ccc(S(=O)(=O)N2CCN(c3nc(-c4cccnc4)nc4ccccc34)CC2)cc1 ?
Pf growth 48h: 2.94µM*; Pf growth 96h: 2.08µM*

How did O=C(Cn1cc2c(n1)CCCC2)Nc1cc(-c2cccc(Cl)c2)no1 do in these assays?
NS1 function inh: -88.0%; Pf growth 48h: inconclusive; Pf growth 96h: 23.4%; Shiga inhibitor: 44.5*; CHX counter: 28.1*

Results for Cc1c(C(=O)OC(C)C)nnn1-c1nonc1N ?
NS1 function inh: 8.8%; Pf growth 48h: -3.0%; Pf growth 96h: 15.7%; Shiga inhibitor: 8.4; CHX counter: -2.0

What do the screens show for `O=C(N/N=C/c1cn(-c2cccs2)nc1-c1ccccc1)c1ccccc1Br`?
NS1 function inh: 17.0%; Pf growth 48h: 11.1%; Pf growth 96h: inconclusive; Shiga inhibitor: 55.2; CHX counter: 24.8*

What do the screens show for `Cc1cccc(C(=O)N2CCN(CCNC(=O)C(=O)Nc3ccc(F)cc3)CC2)c1`?
NS1 function inh: 0.4%; Pf growth 48h: 8.0%; Pf growth 96h: 18.7%; Shiga inhibitor: 10.5; CHX counter: 9.1

Results for Cc1cc(NC(=O)C(C)SCC(=O)O)no1 (centres undefined) ?
Pf growth 48h: inconclusive; Pf growth 96h: -0.4%; Shiga inhibitor: -5.3; CHX counter: -0.5

How did Cc1ccc(NC(=O)CSCC(=O)N(C)CC(=O)Nc2cccc(F)c2)cc1 do in these assays?
Pf growth 48h: 20.6%; Pf growth 96h: 5.4%

Results for N#CCC(=O)Nc1ccc(C(=O)NCc2cccc(Cl)c2)cc1 ?
NS1 function inh: 16.9%; Pf growth 48h: -14.3%; Pf growth 96h: inconclusive; Shiga inhibitor: -7.0; CHX counter: -3.0

Results for O=C(COc1coc(CN2CCN(Cc3ccccc3)CC2)cc1=O)Nc1ccccc1 ?
Pf growth 48h: -9.2%; Pf growth 96h: -19.9%

Results for CCN(CC)C(=O)Cn1nc(C)c2ccccc2c1=O ?
NS1 function inh: 3.4%; Shiga inhibitor: -2.4; CHX counter: -4.8

What do the screens show for `c1ccc(-c2csc(NNC3=NCCCCC3)n2)cc1`?
NS1 function inh: 15.1%; Pf growth 96h: inconclusive; Shiga inhibitor: 38.9; CHX counter: 38.9*

What do the screens show for `Cc1nc2ccc(NC(=O)c3ccccc3)cc2s1`?
NS1 function inh: -61.4%; Pf growth 48h: 19.9%; Pf growth 96h: 0.0%; Shiga inhibitor: 108.4*; CHX counter: 29.5*

What do the screens show for `CC(C)(C)C1CCc2onc(C(=O)NCc3ccc(F)cc3)c2C1` (centres undefined)?
NS1 function inh: -71.5%; Pf growth 48h: 18.4%; Pf growth 96h: 0.2%; Shiga inhibitor: 3.7; CHX counter: -2.8

How did CCOC(=O)c1c(N)sc(C(O)(C(F)(F)F)C(F)(F)F)c1-c1ccc(OC)cc1OC do in these assays?
NS1 function inh: -69.8%; Pf growth 48h: 11.7µM*; Pf growth 96h: inconclusive; Shiga inhibitor: -12.9; CHX counter: -3.8

How did C[C@@H](N1CCOCC1)[C@@](O)(c1ccccc1)c1ccccn1 do in these assays?
NS1 function inh: 2.8%

What do the screens show for `CC12CCC(C(=O)NCCCn3ccnc3)(OC1=O)C2(C)C` (centres undefined)?
NS1 function inh: 2.9%; Pf growth 48h: 4.3%; Pf growth 96h: 8.2%; Shiga inhibitor: -6.0; CHX counter: -0.4

How did O=C(O)c1ccc(N/N=C/c2cn(Cc3ccccc3F)c3ccccc23)cc1 do in these assays?
NS1 function inh: 5.1%; Pf growth 48h: 73.5%; Pf growth 96h: 7.6%; Shiga inhibitor: 31.6; CHX counter: 67.2*

How did CCN1CCN(C(CNS(=O)(=O)c2ccc(OC)c(C)c2)c2cccnc2)CC1 (centres undefined) do in these assays?
NS1 function inh: -3.2%; Pf growth 48h: -5.0%; Pf growth 96h: 14.7µM*; Shiga inhibitor: -14.6; CHX counter: 7.8

Results for CC(C)[C@H](NC(=O)c1ccccc1F)C(=O)Nc1nc2c(s1)CCCC2 ?
NS1 function inh: -7.0%; Pf growth 48h: 26.8%; Pf growth 96h: 51.6%; Shiga inhibitor: 17.8; CHX counter: 42.5*

Results for COc1ccc(/C=N/Nc2ncccc2[N+](=O)[O-])c(OC)c1 ?
Pf growth 48h: 348.7%; Pf growth 96h: -10.6%; Shiga inhibitor: 50.9*; CHX counter: 11.7

What do the screens show for `COc1ccc(OC)c(N(CC(=O)N2CCCC2)S(C)(=O)=O)c1`?
NS1 function inh: -5.9%; Pf growth 48h: -3.3%; Pf growth 96h: -4.6%; Shiga inhibitor: 10.8; CHX counter: -1.7

Results for CSC1=NC(NCCCO)c2c(sc3c2CC(C)(C)OC3)N1 (centres undefined) ?
NS1 function inh: 1.8%; Pf growth 48h: inconclusive; Pf growth 96h: 9.28µM*; Shiga inhibitor: -15.0; CHX counter: -1.6

What do the screens show for `c1ccc(Nc2nc3ccccc3o2)cc1`?
NS1 function inh: -55.5%; Pf growth 96h: 314.7%; Shiga inhibitor: 119.3*; CHX counter: 33.2*

What do the screens show for `COc1ccc(OCC(=O)Nc2cccc(S(=O)(=O)N(C)c3ccccc3)c2)c([N+](=O)[O-])c1`?
Pf growth 48h: -12.9%; Pf growth 96h: -7.1%

How did CN(CCOc1ccccc1)C(=O)C1CCN(C(=O)c2ccc(F)cc2)CC1 do in these assays?
NS1 function inh: -0.7%; Pf growth 48h: inconclusive; Pf growth 96h: inconclusive; Shiga inhibitor: -9.4; CHX counter: 7.8

How did CN(C)c1ccc(C2Nc3cccc4cccc(c34)N2)cc1 do in these assays?
NS1 function inh: 0.4%; Pf growth 96h: 3.7µM*; Shiga inhibitor: 31.3; CHX counter: 10.8
